From PubChem BioAssay AID489025 (Southern Research Specialized Biocontainment Screening …, 2010)
Among all 2,300 compounds or so, about 790 (34%) were called active. The list shows a part of the results. Measured potencies and affinities stand elsewhere. A number with no mark means an inactive call. The rule behind the calls is not given here.

assay: THP-1 cell cytotoxicity, dose response, cytotoxicity control for non-replicating M. tuberculosis project (AID 489025); details: THP-1 cell viability; series mostly up to 40 µM; viability: at the top concentration

SMILES	viability [%]
COc1ccccc1NC(=O)CCN1CCN(c2ccc(Cl)cc2)CC1	114
O=[N+]([O-])c1ccc(CSc2nnc(-c3cccnc3)o2)cc1	94.9
CC1(c2nnc(-c3ccc(F)cc3)o2)CC(c2cccc(Cl)c2)=NO1 (configuration not stated)	102
COC(=O)CCn1c(C)cc(C(=O)COc2ccccc2C(N)=O)c1C	70.3
CCCNC(=O)c1ccc(COc2ccc(C)cc2)o1	110
CCOC(=O)C(C)Oc1ccc(OCc2ccccc2)cc1 (configuration not stated)	77.2
Cc1ccc(/C=C2\SC(N3CCCC3)=NC2=O)cc1	91.7
CCNC(=O)NC(=O)C(C)OC(=O)CCCSc1nc2ccccc2s1 (configuration not stated)	99.5
O=[N+]([O-])c1ccc(Nc2ccccc2)c2nonc12	95.5
O=[N+]([O-])c1ccc(Nc2ccccc2O)c2nonc12	79.9
CC1(c2nnc(-c3ccccc3)o2)CC(c2ccc(Cl)cc2)=NO1 (configuration not stated)	112
C/C(=N/NC(=O)c1ccncc1)C1=C(O)CC(C)(C)CC1=O	120
Cn1cccc1/C=N/NC(=O)c1ccncc1	109
O=[N+]([O-])c1cncc([N+](=O)[O-])c1Nc1ccccc1Cl	70.5
Cc1cccc(NC(=O)c2ccc(OC3CSC3)cc2)c1	87.2
O=C(N/N=C/c1ccc(OC(=O)c2cccs2)cc1)c1ccccn1	88.1
COc1ccc(Cc2nnc(SCc3ccc([N+](=O)[O-])cc3)o2)cc1	86.3
O=C(Nc1ccc2c(c1)CCC2)c1ccc(Br)o1	74.3
O=C(OCC(=O)N1CCC(c2ccccc2)=N1)c1ccc([N+](=O)[O-])s1	85.2
CC(OC(=O)c1ccc([N+](=O)[O-])s1)C(=O)NC1CCCCC1C (configuration not stated)	90.2
COc1cccc(NC(=O)c2ccc(Cn3cc([N+](=O)[O-])cn3)o2)c1	111
CC(=O)c1ccc(NC(=O)CCc2ccc(C)o2)cc1	92.8
CC(C)(C)C(=O)/C=C/Nc1ccccc1O	102
O=C(CC1CC2CCC1C2)NCc1cccs1 (configuration not stated)	100
O=C(OCC(=O)N1CCc2ccccc2C1)c1cccc([N+](=O)[O-])c1	121
O=C(CCS(=O)(=O)c1ccc(Cl)cc1)Oc1ccc2c(c1)OCO2	110

SMILES	viability [%]
CCc1cc(C=NC2CCCCC2)c(O)s1	82.6
Cc1ccc(CSc2nnc(-c3cccnc3)o2)cc1	105
Cc1ccccc1C1=N/C(=C/c2cccnc2)C(=O)O1	102
CCCc1nnc(NC(=O)c2cc3ccccc3oc2=O)s1	108
COc1cc(OC)c2c(OC)cccc2n1	107
Cc1ccc(C(C)NC(=O)c2cc3ccccc3oc2=O)cc1C (configuration not stated)	102
CC(NC(=O)c1cc2ccccc2oc1=O)c1ccccc1 (configuration not stated)	110
CCCc1cc(C(=O)Nc2cccc(C(C)=O)c2)no1	120
Cc1cc(OCC(=O)Nc2ccncc2)ccc1Br	119
CSC1=N/C(=C\c2ccc3c(c2)OCO3)C(=O)S1	116
COc1ccc2c(c1)sc(=N)n2C	74.8
Cc1ccc(NC(=O)C2COc3ccccc3O2)nc1 (configuration not stated)	94.7
O=C(Nc1nnc(C2=COCCO2)o1)c1ccc(F)cc1	81.9
COc1ccc(C(=O)Nc2nnc(C3=COCCO3)o2)cc1	105
CCCn1c(CNc2ccccc2O)nc2ccccc21	75.4
O=c1oc2ccccc2c(Nc2ccccc2O)c1[N+](=O)[O-]	93.7
Clc1ccc(OC2CCN(Cc3nc(CC4CC4)no3)CC2)cc1	90
CCCCOc1ccc(-c2nnn(C(C)C(=O)OCC)n2)cc1 (configuration not stated)	105
CCOC(=O)c1sc(NC(=O)CCN2CC(C)OC(C)C2)c(C(=O)OCC)c1C (configuration not stated)	82.6
CCc1nonc1NC(=O)COc1ccc(Cl)c(C)c1	126
O=C1c2ccccc2C(=O)N1CCOc1ccc(F)cc1	95.2
Cc1cc(C)cc(OC(=O)CCN2C(=O)c3ccccc3C2=O)c1	100
O=C(c1ccc([N+](=O)[O-])o1)N1CCN(c2nc3ccc(F)cc3s2)CC1	106
COc1cccc2cc(C(=O)c3ccc([N+](=O)[O-])cc3)oc12	85.8
C=CC[n+]1ccn(-c2nc3ccccc3nc2[N-]S(=O)(=O)c2cccs2)c1	110
CCCCCCNC(=O)c1ccc(Br)o1	104

SMILES	viability [%]
CC(=O)CCC1CC(c2ccc(Cl)cc2)=NO1 (configuration not stated)	103
Cc1c(Cl)cccc1NC(=O)C(=O)NNC(=O)c1ccccc1F	79.9
CCOC(=O)c1c(NC(=O)COC(=O)c2ccccn2)sc2c1CCC2	97.1
O=C(Nc1nnc(-c2cc(Cl)ccc2Cl)o1)C1=COCCO1	75.8
O=C(CCN1C(=O)S/C(=C\c2ccc(F)cc2)C1=O)Nc1ccc(C(=O)O)c(O)c1	107
O=C(NNC(=O)c1ncc(Cl)c(Cl)c1Cl)c1ccc(F)cc1	92.2
CC1CCN(CCOCCSc2ccc(Cl)cc2)CC1	74
COc1ccc2cc(C(=O)NCc3ccccc3)c(=O)oc2c1	103
O=C(CCC1CCCC1)NCc1ccccn1	107
COc1ccc(NC(=O)COc2ccc3c(c2)CCC3)cc1	111
Cc1ccc(C2=N/C(=C\c3cccnc3)C(=O)O2)cc1	117
O=C1OC(/C=C/c2ccccc2)=NC/1=C\c1cccnc1	119
C=CCn1c(=O)c(C(=O)Nc2cccnc2)c(O)c2ccccc21	103
CCn1c(=O)c(C(=O)Nc2ncccc2C)c(O)c2ccccc21	71.2
Cn1c(=O)c(Oc2ccc(Cl)cc2)c(O)c2ccccc21	118
Cc1cccnc1NC(=O)c1c(O)c2ccccc2n(C)c1=O	85.8
COc1cc(C2C3=C(CC(C)(C)CC3=O)OC(N)=C2[N+](=O)[O-])ccc1O (configuration not stated)	97.8
CCCCOc1ccc(CSCCN)cc1Cl	99.1
O=C1N(c2ccc3c(c2)OCCO3)C(c2ccccc2)C1(F)F (configuration not stated)	117
NC(=O)COc1ccc2cc(-c3ccc(F)cc3)c(=O)oc2c1	119
Cc1n[nH]c(=S)n1/N=C/c1ccc(OCc2ccc(Cl)cc2Cl)cc1	107
CN1CCC(O)(c2cccs2)C(C(=O)c2cccs2)C1 (configuration not stated)	74.7
CC1CCN(C(=O)C2COc3ccccc3O2)CC1 (configuration not stated)	102
CCCn1c(=O)c(C(=O)N/N=C/c2ccccc2F)c(O)c2ccccc21	78.5
C/C(=N\Nc1nc2ccccc2[nH]1)c1ccc(N2CCOCC2)cc1	81.7
